Molecules are shown by their SMILES. Inconclusive results are not listed. Unmarked numbers belong to inactive results. Active and inactive are the calls of the source. Calls follow the shape of the dose curve; as a rule, active = well fitted inhibition curve with a large enough effect; inconclusive = small, poorly fitted or top-dose-only effect; inactive = flat fitted curve, though single readings scatter.
% is scaled to controls: 0 for no effect and ±100 for the full control effect.

Chain of Calcium and integrin-binding protein 1 (Homo sapiens) (Q99828 whole entry, looked up): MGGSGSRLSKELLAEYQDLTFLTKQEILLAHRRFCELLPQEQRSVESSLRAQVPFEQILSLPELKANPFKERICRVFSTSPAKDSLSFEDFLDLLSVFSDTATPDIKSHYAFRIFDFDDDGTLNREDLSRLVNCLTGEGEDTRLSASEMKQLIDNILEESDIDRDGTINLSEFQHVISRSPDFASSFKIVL

The target of the experiment is Calcium and integrin-binding protein 1 (Homo sapiens) (UniProt Q99828). Put plainly: Primary qHTS for Identification of Calcium Integrin Binding Protein 1 (CIB1) Competitor (AID 1508620). Also: top concentration of the series differs between compounds. The note with it: CIB1-GST / FITC-alphaIIb peptide fluorescence polarization; series mostly up to 114 µM; activity change, negative = inhibition: at the top concentration. Put shortly:
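Fluorescence polarization competition: GST-tagged CIB1 (1 uM final) preincubated with compound 15 min at room temperature, then FITC-labelled alphaIIb peptide (100 nM final) added. After 15 min at room temperature, polarization read at Ex 480/Em 540.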
(Quantitative high-throughput screening tests each substance at several concentrations.)
Consider `CN(Cc1ccccc1)C(=O)C1CCN(Cc2cccc3ccccc23)CC1`, for which the “activity change, negative = inhibition” value is 1.24%. With `O=S1(=O)N=C(Oc2ccccc2Br)c2ccccc21`, the “activity change, negative = inhibition” value was -1.04%.

In the case of `CC(=O)Nc1sc2c(c1-c1ccc(C(F)(F)F)cc1)CCNC2`, the “activity change, negative = inhibition” value is 3.18%. For `Oc1ccc(COC2CCN(Cc3ccccc3)C2)c2cccnc12` (stereo not given), the “activity change, negative = inhibition” value was -15.8%. As for `CC(=O)Nc1ccc(S(=O)(=O)Nc2cccc3cccnc23)cc1`, the “activity change, negative = inhibition” value is 4.04%. As for `CC(=O)Nc1sc2c(c1-c1cc3ccccc3o1)CCNC2`, the “activity change, negative = inhibition” value was 19%. `O=c1c2[nH]c3ccsc3c2cnn1Cc1ccccc1F`: the “activity change, negative = inhibition” value was 1.08%. Same read-out and setting: the value for `O=C(Cn1cc(CNC(=O)C2CCCCC2)nn1)Nc1cc(C(F)(F)F)ccc1Cl` was 2.8%; that for `O=C(NCc1nnc(-c2cc3ccccc3[nH]2)s1)c1ccccc1` was 0.109%; that for `Cc1cc(C)nc(NC(=S)N2CCN(c3cccc4nccn34)CC2)c1` was -6.15%. On to `CC1(C)CC(=O)C2=C(C1)NC(Nc1nc3ccccc3o1)=NC21CCCC1`, for which the “activity change, negative = inhibition” value is 4.95%. As to `Cc1cc(C)nc(NC(=S)N2CCN(c3noc4ccccc34)CC2)c1`, the “activity change, negative = inhibition” value was -3.73%.

With `COc1ccc(-c2nnc3n2N=C(c2ccc(OC)cc2OC)CS3)cc1`, the “activity change, negative = inhibition” value was 0.327%. As to `COc1ccc(N2CCN(S(=O)(=O)c3ccc4c(c3)CC(=O)N4)CC2)cc1`, the “activity change, negative = inhibition” value was 3.12% [at 228 µM].

In the case of `COc1ccccc1C1=Nn2c(COc3ccccc3)nnc2SC1`, the Potency result was “inactive”. On to `c1nc(NCCc2cnc[nH]2)c2cc(-c3ccc4c(c3)OCO4)ccc2n1`, for which the Potency entry is “inactive”. Take `COc1ccc(Nc2nn3c(=O)c4ccccc4nc3s2)cc1`: the “activity change, negative = inhibition” value is -4.69%. For the compound `CC(C)(C)OC(=O)NCCOCCOCCOCCn1ncc2c1CCCC2NC(=O)c1ccccn1` (stereo not given), the “activity change, negative = inhibition” value was -2.14%. As to `COc1ccc(C2Nc3ccccc3C(=O)N2Cc2ccccc2OC)cc1COc1ccc(NC(C)=O)cc1` (stereo not given), the “activity change, negative = inhibition” value is 2.01%.

As for `Cc1nc2ccccn2c1P(=O)(c1ccccc1)c1ccccc1`, the “activity change, negative = inhibition” value is 4.61%. `Fc1ccc(-c2noc(CCCCSc3nnc(-c4cccc5ccccc45)o3)n2)cc1`: the Potency result is “inactive”. Consider `Cc1cc(C)nc(NC(=S)N2CC3CN(c4ccc(Cl)cc4C(F)(F)F)CC3C2)c1` (stereo not given), for which the “activity change, negative = inhibition” value is 1.57%.

For the compound `CCOC(=O)C1CCN(C(=O)C(C)(C)NC(=O)Nc2ccc(N(C)C)cc2)CC1`, the “activity change, negative = inhibition” value was -2.05%.

Regarding `Cc1ccc(NS(=O)(=O)c2ccc3c(c2)NC(=O)CO3)cc1C`, the “activity change, negative = inhibition” value was 5.69%. For the compound `COc1ccc(C2Nc3ccccc3C(=O)N2Cc2ccccc2OC)cc1COc1c(C)cc(NC(C)=O)cc1C` (stereo not given), the “activity change, negative = inhibition” value is -2.21%.

Consider `COc1cc(OC)c2c(c1)OC(=O)CC2c1ccc2c(c1)OCO2` (stereo not given), for which the “activity change, negative = inhibition” value was -0.25% [at 228 µM]. With `CN(C)CCCNc1ccc(NC(=O)c2cccs2)cn1`, the “activity change, negative = inhibition” value was 0.751%. On to `O=C(O)c1ccc(O)c2ncc(NCC3CCCN(CCc4ccccc4)C3)cc12` (stereo not given), for which the “activity change, negative = inhibition” value is -9.95%. On the same count and under the same terms, the value for `O=S(=O)(Nc1ccc(-c2ccccc2)cc1)c1ccc(NCc2ccc(Br)cc2O)cc1` was -0.328%. For the compound `Fc1cc(Nc2nc(-c3ccncc3)nc3ccccc23)ccc1-c1ccncc1`, the “activity change, negative = inhibition” value was 23.5%. Same read-out and setting: the same measure for `Nc1cc(S(=O)(=O)N2CCN(S(=O)(=O)c3ccc4c(c3)OCCO4)CC2)ccn1`: 5.78%.

Take `C(#Cc1cccs1)c1cccnc1`: the “activity change, negative = inhibition” value is -1.79%.

On to `O=C(Nc1ccc(-n2ccnc2)c(F)c1)Nc1nnc(-c2ccncc2)s1`, for which the “activity change, negative = inhibition” value is -3.16%.

`Cc1ccc(C2N=C(Nc3nc4ccccc4o3)NC3=C2C(=O)CCC3)s1` (stereo not given): the “activity change, negative = inhibition” value is -9.45%. The same measure, in the same setting: the value for `Cc1ccc(OCCn2c(CCNC(=O)c3ccncc3)nc3ccccc32)cc1` was 2.21%; that for `COc1ccccc1NS(=O)(=O)c1cc(NC(=O)c2ccccc2)ccc1N1CCCC1` was -2.78%. Take `CC(=O)c1cccc(NC(=O)c2cnn3c(C)cc(C)nc23)c1`: the “activity change, negative = inhibition” value was 3.09%. The same measure, in the same setting: the value for `CCn1cnc2c(Nc3ccc(Cc4cccnc4)cc3)nc(C#N)nc21` was 1.29%.

On to `N#Cc1c(-c2ccc3c(c2)OCO3)no[n+]1[O-]`, for which the “activity change, negative = inhibition” value was -1.28%. Still for that read-out and setting: the same measure for `CC(=O)Nc1ccc(-c2c(NC(C)=O)sc3c2CCNC3)cn1`: -16.3%.

The record behind these values is PubChem BioAssay (NCATS).
